The structures appear in SMILES notation. Records with an inconclusive call do not appear. The source made the active and inactive calls. Calls follow the shape of the dose curve; as a rule, active = well fitted inhibition curve with a large enough effect; inconclusive = small, poorly fitted or top-dose-only effect; inactive = flat fitted curve, though single readings scatter.
% is scaled to controls: 0 for no effect and ±100 for the full control effect; potency is read from the fitted curve at half-maximal effect.

This test deals with KB-3-1. Kind of test: Cytotoxic Profiling of Annotated Libraries Using Quantitative High-Throughput Screening (AID 1296008). Also: nearly all actives have a fitted effect of over 60% in size. As to conditions: Five cell lines viability, CellTiter-Glo ATP luminescence, 48-72 h; max response: hits give low values. The essentials: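 Cytotoxicity was measured as CellTiter-Glo ATP luminescence, read after 10 min at room temperature. Compound treatment of the cells lasted 48 or 72 hr at 37 degrees Celsius in a qHTS format.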
(ATP-based viability assays read luminescence as a measure of living cells.)
For `O=C(O)c1ccc(NC2OC[C@@H](O)[C@H](O)[C@H]2O)cc1` (some centres undefined), the max response is -17.7% (inactive).

For the compound `Cc1cccc(Nc2ncccc2C(=O)O)c1C`, the max response is 14.2% (inactive).

For the compound `CC(C)N1CCN(c2ccc(OC[C@H]3CO[C@](Cn4cncn4)(c4ccc(Cl)cc4Cl)O3)cc2)CC1`, the max response was 0.302% (inactive). The same measure, in the same setting: the value for `CC1(O)CCC(C(C)(C)O)CC1` (centres undefined) was -9.81% (inactive); that for `CC(=O)[C@@]1(O)CC[C@H]2[C@@H]3C=C(Cl)C4=CC(=O)[C@@H]5C[C@@H]5[C@]4(C)[C@H]3CC[C@@]21C` was 1.37% (inactive). As to `CO/N=C(\C(=O)N[C@@H]1C(=O)N2C(C(=O)[O-])=C(C[n+]3cccc4c3CCC4)CS[C@H]12)c1csc(N)n1`, the max response is -1.98% (inactive). Still for that read-out and setting: the value for `CC(C)=CCC/C(C)=C/C=C/C(C)=C/C=C/C(C)=C/C=C/C=C(C)/C=C/C=C(C)/C=C/C=C(\C)CCC=C(C)C` was -16.3% (inactive). The same measure, in the same setting: the figure for `OB(O)O` is -9% (inactive); for `CNC(=O)[C@H](Cc1c[nH]c2ccccc12)NC(=O)[C@@H](CC(=O)NO)CC(C)C` it is -8.09% (inactive). The same measure, in the same setting: the value for `c1ccc2c(c1)Sc1ccccc1N2CCN1CCCC1` was -12.7% (inactive); that for `CC(C)[C@H](N)C(=O)OCC(CO)OCn1cnc2c(=O)[nH]c(N)nc21` (some centres undefined) was 3.14% (inactive); that for `C=N[C@@H](C(=O)N[C@@H]1C(=O)N2[C@@H]1SC(C)(C)[C@@H]2C(=O)O)c1ccccc1` was 0.762% (inactive).

In the case of `CC1=C(/C=C/C(C)=C/C=C/C(C)=C/C=C/C=C(C)/C=C/C=C(C)/C=C/C2=C(C)C[C@@H](O)CC2(C)C)C(C)(C)C[C@H](O)C1`, the max response was -5.35% (inactive). On the same count and under the same terms, the figure for `[O]=[Bi][O]C(=O)[O][Bi]=[O]` is -15.6% (inactive); for `NC(=O)c1cc[n+](CC2=C(C(=O)O)N3C(=O)[C@@H](NC(=O)C(c4ccccc4)S(=O)(=O)[O-])[C@H]3SC2)cc1` (some centres undefined) it is 1.04% (inactive); for `C=C1c2c(Cl)ccc(O)c2C(O)=C2C(=O)[C@]3(O)C(O)=C(C(N)=O)C(=O)[C@@H](N(C)C)[C@@H]3[C@@H](O)[C@H]12` it is 7.79% (inactive). For the compound `NCCO/C=C/[C@H](N)C(=O)O`, the max response is 0.921% (inactive). On the same count and under the same terms, the value for `O=C(CCCCCCCCCCCCC1CCCC1)Nc1ccc(S(=O)(=O)c2ccc(NC(=O)CCCCCCCCCCCCC3CCCC3)cc2)cc1` was 4.77% (inactive); that for `CO/N=C(\C(=O)N[C@@H]1C(=O)N2C(C(=O)O)=C(CSc3nnnn3C)CS[C@H]12)c1csc(N)n1` was -10.7% (inactive); that for `CN(C)CCC(O)(c1ccccc1)c1ccccc1Cl` (centres undefined) was 3.32% (inactive). For the compound `CN=C1C=CC(=C(c2ccc(N(C)C)cc2)c2ccc(N(C)C)cc2)C=C1`, the Potency was 7.31 µM (active).

Take `CC(C)C1=CC2=CC[C@@H]3[C@](C)(CCC[C@@]3(C)C(=O)O)[C@H]2CC1`: the max response is -11.9% (inactive). The same measure, in the same setting: the value for `CCCCCCCCCCCCCCCCCCOCC(COP(=O)([O-])OCC[N+](C)(C)C)OC` (centres undefined) was 0.811% (inactive). Still for that read-out and setting: the value for `CO[C@H]1C=CO[C@@]2(C)Oc3c(C)c(O)c4c(O)c(cc(O)c4c3C2=O)NC(=O)/C(C)=C\C=C/[C@H](C)[C@H](O)[C@@H](C)[C@@H](O)[C@@H](C)[C@H](OC(C)=O)[C@@H]1C` was -3.21% (inactive); that for `O=P(O)(O)O` was 2.99% (inactive). Still for that read-out and setting: the figure for `NC[C@H]1O[C@H](O[C@H]2[C@H](O)[C@@H](O[C@H]3O[C@H](CO)[C@@H](O)[C@H](N)[C@H]3O)[C@H](N)C[C@@H]2N)[C@H](O)[C@@H](O)[C@@H]1O` is 14.5% (inactive); for `CCN(CC)CCC(=O)N1c2ccccc2Sc2ccc(C(F)(F)F)cc21` it is 2.13% (inactive). For `CN(C)CCC=C1c2ccccc2C(C)(C)c2ccccc21`, the max response is -19.1% (inactive). The same measure, in the same setting: the figure for `CNC(=O)c1c(I)c(C(=O)NCC(=O)Nc2c(I)c(C(=O)O)c(I)c(C(=O)NCCO)c2I)c(I)c(N(C)C(C)=O)c1I` is 10% (inactive). Same read-out and setting: the figure for `CC1(C)S[C@@H]2[C@H](N3C(=O)C(c4ccccc4)NC3(C)C)C(=O)N2[C@H]1C(=O)O` (some centres undefined) is 3.76% (inactive); for `NC(=S)NS(=O)(=O)c1ccc(N)cc1` it is 5.24% (inactive). As to `CCOc1cc(-c2nccc3cc(OC)c(OC)cc23)cc(OCC)c1OCC`, the max response is -26.3% (inactive).

Take `CC(C)[C@@H](N)C(=O)O`: the max response is -13.9% (inactive). Still for that read-out and setting: the value for `C=C1CC[C@H](O)C/C1=C\C=C1/CCC[C@]2(C)[C@@H]([C@H](C)CCCC(C)C)CC[C@@H]12` was -5.93% (inactive).
